# Screening data deposited in PubChem BioAssay by several laboratories.
# Only some compounds are listed: those with a hit (about 10% of all), similar ones and a draw of the others.
# L major viab: Leishmania major promastigote growth inhibition | inhibition, % at 10 µM | AID 1063 | Leishmania major promastigotes, resazurin fluorescence viability | 9% of 200,000 active; in the data active means inhibition above about 50%;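 further: promastigotes grown with compound for 44 hours at 28 °C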
# INS promoter inh: TRM-6 insulin promoter activity inhibition. TRM-6 cells (human fetal islet line), insulin promoter-eGFP reporter, imaging; reporter expression induced with tamoxifen. inhibition, % at 2 µM. 0.9% of 130,000 active. AID 1273;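 active means inhibition above the mean plus 3 SD, with well images judged a real hit on visual review, cut at about 60% in these data, passing the limit was not always enough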
# p97 inhibitor: blocks human p97 ATPase activity. P55072. 0.42% of 220,000 active. recombinant p97 ATPase, Kinase-Glo ATP luminescence, 3 h. inhibition, % at 8 µM; in the data active means inhibition above about 15%
# Target sequence (P55072 whole entry, looked up): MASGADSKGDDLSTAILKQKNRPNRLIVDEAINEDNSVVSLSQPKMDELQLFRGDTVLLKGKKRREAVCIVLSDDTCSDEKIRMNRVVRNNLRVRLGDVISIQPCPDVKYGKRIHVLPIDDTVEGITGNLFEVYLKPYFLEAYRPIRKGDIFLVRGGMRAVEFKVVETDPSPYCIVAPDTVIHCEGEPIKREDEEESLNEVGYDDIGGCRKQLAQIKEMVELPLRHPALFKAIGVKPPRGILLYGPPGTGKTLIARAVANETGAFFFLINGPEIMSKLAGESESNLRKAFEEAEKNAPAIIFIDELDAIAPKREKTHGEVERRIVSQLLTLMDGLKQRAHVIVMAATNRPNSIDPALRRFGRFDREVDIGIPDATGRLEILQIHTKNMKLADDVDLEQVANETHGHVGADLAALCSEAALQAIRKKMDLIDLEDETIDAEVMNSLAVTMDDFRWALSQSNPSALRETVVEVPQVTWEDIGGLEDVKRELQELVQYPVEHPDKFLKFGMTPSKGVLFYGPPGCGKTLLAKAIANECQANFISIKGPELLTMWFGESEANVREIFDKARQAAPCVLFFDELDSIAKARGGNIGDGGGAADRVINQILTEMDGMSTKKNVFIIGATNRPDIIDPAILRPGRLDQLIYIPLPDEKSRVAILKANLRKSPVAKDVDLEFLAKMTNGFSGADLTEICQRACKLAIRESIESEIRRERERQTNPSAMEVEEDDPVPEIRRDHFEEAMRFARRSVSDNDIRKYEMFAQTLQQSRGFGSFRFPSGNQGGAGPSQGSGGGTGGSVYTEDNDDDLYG
# PTEN del growth: growth suppressors of cells with PTEN tumor suppressor deletion | HCT116 PTEN-null viability, CellTiter-Glo, 60 h; stronger effect = lower value | viability, % at 10 µM | 1.2% of 140,000 active | AID 827;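 active means viability at or below a set limit, 4 SD under the median of all tested compounds, cut at about 3.7% in these data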;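 further: PTEN knockout HCT116 line with beta catenin targeted HCT116 as companion control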
# ROMK mod: human ROMK K+ channel modulation, primary screen; Tet-inducible ROMK, thallium flux fluorescence; actives lie on both sides; P48048; AID 1918; 2% of 130,000 active; B-score at 10 µM;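 active means signal ratio slope over the read window, or its plate-corrected B-score, at least 3 SD from the plate mean, either direction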;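 further: B-score of the F/F0 ratio slope over 7 to 12 s after thallium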
# HCT116 bCat-KO: beta-catenin-lacking colon tumor cell growth suppression | 1.5% of 140,000 active | viability, % at 10 µM | AID 818 | HCT116 beta-catenin knockout viability, CellTiter-Glo, 60 h; stronger effect = lower value;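 active means viability at or under a set limit, the compound median less 4 SD, cut at about 6% in these data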
# Hits are given with their value; i = inactive; nt = no result given; ! = not active in a repeat.
SMILES,L major viab,INS promoter inh,p97 inhibitor,PTEN del growth,ROMK mod,HCT116 bCat-KO
Cc1c(C(=O)NC(=S)Nc2ccc(N3CCOCC3)cc2)cccc1[N+](=O)[O-],i,i,i,nt,i,nt
COc1ccc(CN2C(=O)c3ccccc3C2C(=O)NC2CCCCCC2)c(OC)c1 (stereo unspecified),i,i,i,nt,i,nt
CCOC(=O)N1CCN(CC(O)COc2ccc(OC)cc2C(C)(C)C)CC1 (stereo unspecified),59,i,i,i,i,i
Cc1cc2c3c(ccc(C)c3n1)N=CN2c1ccccc1,i,81,i,i,nt,i
CCCNCc1cc(Br)ccc1OCC(=O)NCCc1ccccc1,52,i,i,i,i,i
O=C(c1ccco1)N1CCN(Cc2nc(Cc3ccccc3)no2)CC1,i,nt,i,nt,i,nt
COc1ccc(N2CCc3c(C)nc4c(OC)cc(OC)cc4c32)cc1,100,i,i,nt,i,nt
CCOC(=O)N1CCN(CCC(=O)Nc2ccc(OC)cc2)CC1,i,i,i,i,i,i
CCOc1ccc(CCNC(=O)C(CCC(N)=O)NC(=O)OCc2ccccc2)cc1OCC (stereo unspecified),i,i,i,nt,i,nt
Oc1ccccc1OCc1nc2ccccc2s1,i,nt,i,i,nt,i
O=C(CN(c1ccc(F)cc1)S(=O)(=O)c1ccc2c(c1)OCCO2)NCc1ccccc1,96,i,i,i,i,i
c1ccc(CN2CCC(Nc3nc(-c4cccs4)nc4ccccc34)CC2)cc1,100,nt,i,nt,i,nt
O=C(CCl)N(c1ccccc1)c1c[nH]c2ccccc12,97.3,i,i,1.3,nt,1.9
COc1ccccc1NC(=O)c1cc(Sc2nncn2C)nc2ccccc12,i,nt,i,i,i,i
COC(=O)c1ccc(CN2CCC(CO)(Cc3cccc(OC)c3)CC2)cc1,83,i,i,nt,i,nt
Cc1cccc(C)c1OCc1nc2ccccc2c(=O)n1/N=C/c1c[nH]c2ccccc12,95.9,nt,i,i,nt,i
FC(F)(F)COc1nc(N/N=C/c2cccnc2)nc(N2CCCCC2c2ccccn2)n1 (stereo unspecified),51.5,nt,i,nt,i,nt
O=C(N[C@@H](c1ccccc1)[C@@H]1C[C@H]1C(=O)O)OCc1ccccc1,i,i,i,i,i,i
COc1ccc(CCn2c(-c3ccc(OC)cc3)nc3c(c(=O)c4ccccc4n3C)c2=O)cc1,nt,nt,i,nt,i,nt
COc1cc(-c2nc(-c3ccccc3)c(-c3cc([N+](=O)[O-])ccc3C)[nH]2)cc(OC)c1OC,100.0,i,i,i,i,i
c1ccc(-c2cc(-c3ccc(N4CCOCC4)cc3)nc3ccccc23)cc1,i,i,i,i,i,i
Cc1cccc(CCN=c2c([N+](=O)[O-])nn(-c3ccccc3)n2O)c1,62,i,i,nt,i,nt
CC(=O)Oc1ccc(/C=N/NC(=S)Nc2ccccc2)cc1,i,i,i,i,i,i
O=c1[nH][nH]c(-c2ccccc2)c1C=Nc1ccc(OC(F)(F)F)cc1,i,nt,i,nt,i,nt
COc1ccc(S(=O)(=O)N(C)CC(=O)N2CCN(C)CC2)cc1C,i,i,i,i,nt,i
SMILES,L major viab,INS promoter inh,p97 inhibitor,PTEN del growth,ROMK mod,HCT116 bCat-KO
CCOc1ccc(CCNC(=O)C2=C(C)C(=O)OC23CCCCC3)cc1OCC,i,i,i,nt,nt,nt
COc1ccc(CN(C)Cc2cc(=O)n3ccsc3n2)c(OC)c1OC,i,nt,i,nt,i,nt
COc1ccc(C(=O)NCC(c2cccnc2)N2CCN(c3ccccc3)CC2)cc1OC (stereo unspecified),81.5,i,i,i,nt,i
CC(=O)N(c1ccc(C)cc1)c1nc(C)cc(C)c1C#N,nt,nt,i,nt,i,nt
O=C(NC(=S)N1CCCCCC1)c1ccccc1Cl,i,i,i,nt,i,nt
O=C(N/N=C1\CCCc2ccccc21)c1ccccc1[N+](=O)[O-],100,i,i,i,nt,i
CN1CCN(S(=O)(=O)c2ccc(Sc3nc4ccccc4[nH]3)c3nsnc23)CC1,100,i,i,i,nt,i
CCC(C)(C)n1nnnc1C(c1cccc(C#N)c1)N1CCN(c2cccc(C)c2C)CC1 (stereo unspecified),76,i,i,i,i,i
O=S(=O)(Cc1ccccc1)NCC1CCCO1 (stereo unspecified),i,nt,i,i,nt,i
Cc1cc(=O)oc2cc(OCC(=O)OCC(=O)Nc3ccccc3C(C)C)ccc12,i,60,i,i,i,i
COC(=O)c1sccc1NC(=S)N1CCN(c2cc(C)ccc2C)CC1,82,i,i,i,i,i
CCCN(CCC)S(=O)(=O)c1ccc(Cl)c([N+](=O)[O-])c1,i,nt,i,nt,i,nt
Cc1nc([N+](=O)[O-])c(Br)n1CC(=O)c1ccc(Cl)cc1,99.1,68.8,i,i,i,i
CC(C)NC(=O)C1CCN(C2CCN(C(=O)c3scc4c3CCCC4)CC2)CC1,52,nt,i,nt,i,nt
Cc1ccccc1NC(=S)NC1CCN(Cc2ccccc2)CC1,94,i,i,i,i,i
O=C(COc1cccc2ccccc12)NNC(=O)CSCCO,57,i,i,i,i,i
CC1=Nc2ccc(C)cc2/C1=C/c1c(N)n2c(S(=O)(=O)C(C)C)nsc2nc1=O,i,i,i,nt,i,nt
CN(Cc1ccccc1)C(=O)CN(c1ccc(F)cc1)S(=O)(=O)c1ccc2c(c1)OCCO2,95,i,i,i,nt,i
OCCNc1nc(SCc2ccccc2)nc2sc3c(c12)CCC3,i,i,i,i,nt,i
COc1cc(C(=O)NCC(c2cccnc2)N2CCN(c3ccc(F)cc3)CC2)cc(OC)c1OC (stereo unspecified),77.6,i,i,nt,i,nt
CCN(CC)CC(=O)Nc1c(C)cccc1C,i,i,20!,i,nt,i
CCC(C)(C)n1nnnc1C(c1cc2ccc(OC)cc2[nH]c1=O)N1CCc2ccccc2C1 (stereo unspecified),100,i,i,2.9,nt,i
COc1ccc(/C=C2\SC(=O)N=C2N)cc1,57,i,i,i,i,i
Cc1ccc(CN2CCN(Cc3cnn(-c4ccc(F)cc4)c3)CC2CCO)o1 (stereo unspecified),i,nt,i,nt,i,nt
Cc1ccc(NC(=O)CSc2nc3[nH]ncc3c(=O)[nH]2)c(C)c1,i,nt,i,nt,i,nt
SMILES,L major viab,INS promoter inh,p97 inhibitor,PTEN del growth,ROMK mod,HCT116 bCat-KO
CCOC(=O)c1csc(NC(=O)c2cc3ccccc3o2)n1,nt,nt,i,nt,nt,nt
Cc1ccc(-c2csc(NC(=O)c3cc([N+](=O)[O-])ccc3N3CCOCC3)n2)cc1,i,i,i,nt,i,nt
CCOC(=O)Cc1csc(NC(=O)c2sc3nc4c(C)cc(C)cc4cc3c2N)n1,i,i,i,i,nt,i
O=C(O)c1cccc(-n2cccc2/C=C2/NC(=O)N(c3ccc(Cl)cc3)C2=O)c1,i,i,18,nt,i,nt
COCCn1c(N)c(C(=O)Nc2sc3c(c2C(=O)OC)CCCC3)c2nc3ccccc3nc21,i,i,i,i,nt,4.0
C/C(=N\Nc1nc(Cl)c(Cl)cc1Cl)c1ccc(S(=O)(=O)NCc2ccco2)cc1,100,i,i,i,nt,i
COc1cc(-c2[nH]ncc2CN2CCN(c3cccc(C)n3)CC2)cc(OC)c1OC,nt,nt,i,nt,nt,nt
